Measured values published in PubChem BioAssay AID1159580 (chemical genetic matrix, 2015).
Out of some 5,500 compounds screened, about 2,000 (36%) were called active. Not shown: some 18% with an inconclusive outcome. No stated cut-off is given here; in the data, active means normalized growth mostly below about 0.91 (no sharp cut-off); inconclusive means no clear call, values can overlap the other calls; inactive means mostly above about 0.92. The list shows a part of the results.

Test: chemical genetic growth profiling, strain panel (AID 1159580);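 further: tested at 20 µM; growth read once vehicle control cultures reached saturation at 30 °C; 1 = growth at the plate median or of vehicle wells; lower values mean less growth of the strain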
Details: growth OD

Measured: normalized growth

CC(=O)O[C@H]1C(=O)[C@@]2(C)C([C@H](OC(=O)c3ccccc3)[C@]3(O)C[C@H](OC(=O)[C@H](O)[C@@H](NC(=O)c4ccccc4)c4ccccc4)C(C)=C1C3(C)C)[C@]1(OC(C)=O)CO[C@@H]1C[C@@H]2O (stereo partly specified)
inactive: S. cerevisiae deletion strains, locus YJR066W, strain TOR1, active compounds read low 0.943 | S. cerevisiae deletion strains, locus YJR075W, strain HOC1, active compounds read low 1.04 | S. cerevisiae deletion strains, locus YKL160W, strain elf1, active compounds read low 1.01 | S. cerevisiae deletion strains, locus YKL190W, strain CNB1, active compounds read low 1.02 | S. cerevisiae deletion strains, locus YKR026C, strain gcn3, active compounds read low 0.999 | S. cerevisiae deletion strains, locus YKR091W, strain srl3, active compounds read low 1 | S. cerevisiae deletion strains, locus YLL001W, strain dnm1, active compounds read low 1.05 | S. cerevisiae deletion strains, locus YLL026W, active compounds read low 0.993 | S. cerevisiae deletion strains, locus YLL041C, strain sdh2, active compounds read low 0.979 | S. cerevisiae deletion strains, locus YLR027C, strain aat2, active compounds read low 0.97 | S. cerevisiae deletion strains, locus YLR039C, strain RIC1, active compounds read low 1.06 | S. cerevisiae deletion strains, locus YLR058C, strain SHM2, active compounds read low 1.03 | S. cerevisiae deletion strains, locus YLR102C, strain apc9, active compounds read low 1.03 | S. cerevisiae deletion strains, locus YLR113W, strain HOG1, active compounds read low 0.945 | S. cerevisiae deletion strains, locus YLR221C, strain rsa3, active compounds read low 1.03 | S. cerevisiae deletion strains, locus YLR258W, strain gsy2, active compounds read low 0.997 | S. cerevisiae deletion strains, locus YLR262C, strain YPT6 (second series), active compounds read low 1.02 | S. cerevisiae deletion strains, locus YLR262C, strain YPT6, active compounds read low 1.15 | S. cerevisiae deletion strains, locus YLR268W, strain sec22, active compounds read low 1.06 | S. cerevisiae deletion strains, locus YLR320W, strain mms22, active compounds read low 1.01 | S. cerevisiae deletion strains, locus YLR330W, strain CHS5, active compounds read low 1.03 | S. cerevisiae deletion strains, locus YLR342W, strain FKS1 (second series), active compounds read low 1.06 | S. cerevisiae deletion strains, locus YLR342W, strain FKS1, active compounds read low 1 | S. cerevisiae deletion strains, locus YLR357W, strain rsc2, active compounds read low 1 | S. cerevisiae deletion strains, locus YLR370C, strain arc18, active compounds read low 1.02 | S. cerevisiae deletion strains, locus YLR371W, strain rom2, active compounds read low 1.03 | S. cerevisiae deletion strains, locus YLR384C, strain iki3, active compounds read low 0.982 | S. cerevisiae deletion strains, locus YML016C, strain PPZ1, active compounds read low 1.03 | S. cerevisiae deletion strains, locus YML032C, strain rad52, active compounds read low 1.05 | S. cerevisiae deletion strains, locus YML120C, strain ndi1, active compounds read low 1.02 | S. cerevisiae deletion strains, locus YMR058W, strain fet3, active compounds read low 0.968 | S. cerevisiae deletion strains, locus YMR125W, strain sto1, active compounds read low 1.01 | S. cerevisiae deletion strains, locus YMR129W, active compounds read low 0.987 | S. cerevisiae deletion strains, locus YMR205C, strain PFK2, active compounds read low 1.02 | S. cerevisiae deletion strains, locus YMR231W, strain pep5, active compounds read low 0.983 | S. cerevisiae deletion strains, locus YMR263W, strain SAP30, active compounds read low 1.06 | S. cerevisiae deletion strains, locus YMR307W, strain GAS1, active compounds read low 1.09 | S. cerevisiae deletion strains, locus YNL067W, strain RPL9B, active compounds read low 1.02 | S. cerevisiae deletion strains, locus YNL071W, strain lat1, active compounds read low 0.972 | S. cerevisiae deletion strains, locus YNL128W, strain TEP1, active compounds read low 1.05 | S. cerevisiae deletion strains, locus YNL153C, strain GIM3, active compounds read low 1.03 | S. cerevisiae deletion strains, locus YNL183C, strain NPR1, active compounds read low 0.952 | S. cerevisiae deletion strains, locus YNL209W, strain ssb2, active compounds read low 1.01 | S. cerevisiae deletion strains, locus YNL233W, strain BNI4, active compounds read low 1.02 | S. cerevisiae deletion strains, locus YNL250W, strain rad50, active compounds read low 0.921 | S. cerevisiae deletion strains, locus YNL271C, strain bni1, active compounds read low 1 | S. cerevisiae deletion strains, locus YNL298W, strain CLA4, active compounds read low 0.941 | S. cerevisiae deletion strains, locus YNL307C, strain MCK1, active compounds read low 1.03 | S. cerevisiae deletion strains, locus YNL322C, strain KRE1 (second series), active compounds read low 0.986 | S. cerevisiae deletion strains, locus YNL322C, strain KRE1, active compounds read low 1.03 | S. cerevisiae deletion strains, locus YNR049C, strain mso1, active compounds read low 1 | S. cerevisiae deletion strains, locus YOL006C, strain TOP1, active compounds read low 1.01 | S. cerevisiae deletion strains, locus YOL012C, strain htz1 2.06 | S. cerevisiae deletion strains, locus YOL147C, strain pex11, active compounds read low 1.05 | S. cerevisiae deletion strains, locus YOR001W, strain rrp6, active compounds read low 0.902 | S. cerevisiae deletion strains, locus YOR061W, strain CKA2, active compounds read low 1.03 | S. cerevisiae deletion strains, locus YOR069W, strain VPS5, active compounds read low 1.02 | S. cerevisiae deletion strains, locus YOR070C, strain gyp1, active compounds read low 0.995 | S. cerevisiae deletion strains, locus YOR080W, strain dia2, active compounds read low 1.01 | S. cerevisiae deletion strains, locus YOR083W, strain WHI5, active compounds read low 1.01 | S. cerevisiae deletion strains, locus YOR106W, strain vam3, active compounds read low 0.987 | S. cerevisiae deletion strains, locus YOR231W, strain MKK1, active compounds read low 0.964 | S. cerevisiae deletion strains, locus YOR265W, strain rbl2, active compounds read low 0.999 | S. cerevisiae deletion strains, locus YOR270C, strain vph1, active compounds read low 0.866 | S. cerevisiae deletion strains, locus YOR290C, strain snf2, active compounds read low 1.02 | S. cerevisiae deletion strains, locus YOR316C, strain cot1, active compounds read low 1.06 | S. cerevisiae deletion strains, locus YPL051W, strain arl3, active compounds read low 0.987 | S. cerevisiae deletion strains, locus YPL055C, strain LGE1, active compounds read low 1.1 | S. cerevisiae deletion strains, locus YPL078C, strain atp4, active compounds read low 0.956 | S. cerevisiae deletion strains, locus YPL106C, strain sse1, active compounds read low 1.04 | S. cerevisiae deletion strains, locus YPL240C, strain hsp82, active compounds read low 0.994 | S. cerevisiae deletion strains, locus YPL241C, strain CIN2, active compounds read low 1.04 | S. cerevisiae deletion strains, locus YPL256C, strain CLN2, active compounds read low 1.1 | S. cerevisiae deletion strains, locus YPR119W, strain clb2, active compounds read low 1.03 | S. cerevisiae deletion strains, locus YPR141C, strain kar3, active compounds read low 0.94 | S. cerevisiae deletion strains, locus YPR163C, strain tif3, active compounds read low 1.05 | S. cerevisiae deletion strains, strain wtn01, active compounds read low 1.09 | S. cerevisiae strains, strain wild type, active compounds read low 0.995
active: S. cerevisiae deletion strains, locus YKL009W, strain mrt4, active compounds read low 0.636 | S. cerevisiae deletion strains, locus YKL068W, active compounds read low 0.781 | S. cerevisiae deletion strains, locus YKL085W, strain MDH1 (second series), active compounds read low 0.884 | S. cerevisiae deletion strains, locus YKL085W, strain MDH1, active compounds read low 0.884 | S. cerevisiae deletion strains, locus YLR418C, strain cdc73, active compounds read low 1.25 [resistant] | S. cerevisiae deletion strains, locus YML124C, strain tub3, active compounds read low 1.11 [resistant] | S. cerevisiae deletion strains, locus YMR078C, strain ctf18, active compounds read low 1.1 [resistant] | S. cerevisiae deletion strains, locus YMR223W, strain ubp8, active compounds read low 1.12 [resistant] | S. cerevisiae deletion strains, locus YNL248C, strain rpa49, active compounds read low 0.783 | S. cerevisiae deletion strains, locus YNR052C, strain pop2, active compounds read low 1.09 [resistant] | S. cerevisiae deletion strains, locus YOR136W, strain idh2, active compounds read low 1.1 [resistant] | S. cerevisiae deletion strains, locus YOR144C, strain elg1, active compounds read low 1.1 [resistant] | S. cerevisiae deletion strains, locus YPR167C, strain met16, active compounds read low 1.08 [resistant]
